Source: PubChem BioAssay
Giardia FBPA inh-1 – Giardia lamblia aldolase inhibition; A8B2U2; purified Giardia FBPA; Potency, µM (titrated, usually from 59.6 µM), hits mostly inhibitors; 290,000 compounds, 0.71% hits; further: nearly all actives have a fitted effect of over 55% in size
Target sequence (A8B2U2 whole entry, looked up): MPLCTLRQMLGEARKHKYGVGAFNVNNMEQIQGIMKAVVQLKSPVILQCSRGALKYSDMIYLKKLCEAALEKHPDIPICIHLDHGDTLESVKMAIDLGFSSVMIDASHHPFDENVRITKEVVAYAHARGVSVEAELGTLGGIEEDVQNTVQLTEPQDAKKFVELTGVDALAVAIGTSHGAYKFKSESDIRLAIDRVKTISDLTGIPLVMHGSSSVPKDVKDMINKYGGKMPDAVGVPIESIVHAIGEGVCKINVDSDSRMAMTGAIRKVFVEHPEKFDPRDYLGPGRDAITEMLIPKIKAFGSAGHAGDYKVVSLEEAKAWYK
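40 nM FBPA preincubated 10 min at RT with compound (up to 57.5 uM final), then substrate plus GAPDH/TPI/NAD/arsenate coupling and diaphorase/resazurin added. Fluorescence read after 20 min at RT, 525/598 nm.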
Sm TGR block – inhibitors of Schistosoma mansoni thioredoxin glutathione reductase; Potency, µM (titrated, usually from 114 µM), actives largely listed as inhibitors; purified TGR, DTNB reduction, TNB absorbance 405 nm; 360,000 compounds, 3% hits; Q962Y6; AID 485364; further: nearly all actives have a fitted effect of over 60% in size
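Kinetic colorimetric format: TGR-catalysed, NADPH-driven DTNB reduction monitored via TNB absorbance. Enzyme dispensed at 20 nM; compound exposure 15 min at room temperature before reaction start.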
LmPK inhibitor – LmPK (Leishmania mexicana) enzyme inhibition. 290,000 compounds, 0.37% hits. purified LmPK, Kinase-Glo ATP luminescence, 1 h. Potency, µM (top dose mostly 57.5 µM), actives largely listed as inhibitors
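Pyruvate kinase activity monitored as ATP production (luciferase luminescence). Conditions: 0.1 nM enzyme, 0.5 mM PEP, 0.1 mM ADP, 1 h, RT; normalized against uninhibited and no-enzyme wells.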
Tb PYK inh – blocks Trypanosoma brucei pyruvate kinase; Q57TT1; TbPYK enzyme, Kinase-Glo Plus ATP luminescence, 45 min; Potency, µM (top dose mostly 76.8 µM), most hits filed as inhibitors; 410,000 compounds, 0.12% hits; AID 624173; further: nearly all actives have a fitted effect of over 50% in size
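ADP (130 uM final) triggers the TbPYK reaction after compound addition; incubation is 45 min at room temperature. Kinase-Glo Plus is then added and luminescence imaged. Normalized data are fitted to concentration-effect curves.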
RE007 growth inh – less growth of the S. pombe RE007 Vpr strain | S. pombe RE007 Vpr strain, BacTiter-Glo ATP luminescence, 24 h | AID 651644 | 360,000 compounds, 0.21% hits | Potency, µM (titrated, usually from 92.2 µM), most hits filed as inhibitors; active means well fitted falling curve with a large enough effect; inconclusive means small, poorly fitted or top-dose-only effect; inactive means no such curve, though single readings can be large or run the other way; further: nearly all actives have a fitted effect of over 50% in size
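Fission yeast RE007 carrying one integrated HIV-1 vpr copy, seeded at OD 0.01 in PMG+AL medium with 23 nL pinned compound. Grown 24 h at 30 degrees; viability read by BacTiter-Glo luminescence after 5 min.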
Giardia growth – blocks growth of Giardia lamblia trophozoites | shares compounds with Giardia FBPA inh-1 | Giardia lamblia trophozoite growth inhibition | Potency, µM (top dose mostly 57.5 µM), usual class: inhibitors | 1,500 compounds, 5% hits | AID 2785;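 further: trophozoites exposed to compound for 48 h at 37 °C; nearly all actives have a fitted effect of over 70% in size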
Mammalian tox – toxic to mammalian cells in Giardia aldolase counter-screen. shares compounds with Giardia FBPA inh-1. Potency, µM (highest dose often 57.5 µM), usual class: inhibitors. mammalian cell viability counter-screen, qHTS. 1,500 compounds, 4% hits;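 further: Chinese hamster ovary cells used as mammalian cytotoxicity surrogate; viability measured as cellular ATP by luminescence; compound exposure lasted 48 h before reading; nearly all actives have a fitted effect of over 60% in size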
Giardia FBPA inh-2 – confirmation of Giardia fructose-bisphosphate aldolase inhibitors | shares compounds with Giardia FBPA inh-1 | purified Giardia aldolase enzyme activity, qHTS | Potency, µM (highest dose often 57.5 µM), usual class: inhibitors | 1,500 compounds, 5% hits | AID 2787; further: nearly all actives have a fitted effect of over 45% in size
Rabbit FBPA inh – selectivity test for Giardia aldolase inhibitors: rabbit aldolase; Rabbit muscle FBPA enzyme inhibition, selectivity counter-screen; Potency, µM (series often up to 57.5 µM), most hits filed as inhibitors; shares compounds with Giardia FBPA inh-1; 1,500 compounds, 4% hits; further: nearly all actives have a fitted effect of over 60% in size
Target sequence (P00883 whole entry, looked up): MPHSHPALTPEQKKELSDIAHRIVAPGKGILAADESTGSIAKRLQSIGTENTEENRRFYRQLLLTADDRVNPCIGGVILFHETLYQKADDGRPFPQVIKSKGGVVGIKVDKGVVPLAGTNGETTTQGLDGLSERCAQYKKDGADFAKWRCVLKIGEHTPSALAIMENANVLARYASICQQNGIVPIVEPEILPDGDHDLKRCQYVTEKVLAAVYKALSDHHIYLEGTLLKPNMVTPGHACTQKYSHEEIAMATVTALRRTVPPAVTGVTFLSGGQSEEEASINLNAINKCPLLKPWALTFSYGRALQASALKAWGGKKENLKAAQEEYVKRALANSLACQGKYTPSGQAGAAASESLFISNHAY
GAPDH coupling – counter-screen for Giardia aldolase inhibitors: GAPDH coupling enzyme; shares compounds with Giardia FBPA inh-1; 1,500 compounds, 6% hits; Potency, µM (top dose mostly 57.5 µM), hits mostly inhibitors; GAPDH coupling enzyme counterscreen, biochemical, qHTS; further: nearly all actives have a fitted effect of over 55% in size
Numbers stand for hits; – = inactive; ? = inconclusive; · = no result shown; ! = a repeat was not active; [ ] = dose if it differs, or a comment. Rows were chosen to be rich in hits. Some 3.3% of all compounds tested hit in one or more screens of this group. Unless noted, the call rests on the fitted dose curve; in most records, active means well fitted curve in the direction sought with a large enough effect; inconclusive means small, poorly fitted or top-dose-only effect, or another doubt; inactive means no such curve, though single readings can be large; an effect the other way counts as inactive or inconclusive.

SMILES | Giardia FBPA inh-1 | Sm TGR block | LmPK inhibitor | Tb PYK inh | RE007 growth inh | Giardia growth | Mammalian tox | Giardia FBPA inh-2 | Rabbit FBPA inh | GAPDH coupling
CC(C)C[C@H](NC(=O)c1nc[nH]c1C(=O)N[C@@H](CCCCNC(=O)OC(C)(C)C)C(=O)OC(C)(C)C)C(=O)OC(C)(C)C | – | – | – | – | – | · | · | · | · | ·
Cc1ccc(C(=O)CSc2ncn[nH]2)cc1 | 28µM | ? | – | – | – | –[10.4 µM] | – | – | – | –
O=C(c1cccc(Cl)c1)N1CCN(CCCc2ccccc2)CC1 | 12.6µM | – | – | – | – | – | – | – | – | –
CC(C)N(Cc1cn(C)nc1-c1cccc(Cl)c1)Cc1nccn1C | – | – | – | – | – | · | · | · | · | ·
CCc1nnc2n1N=C(c1ccc(Cl)cc1)CS2 | – | – | – | – | – | · | · | · | · | ·
CC(C)C[C@H](NC(=O)[C@H](Cc1ccccc1)C[C@@H](O)[C@H](Cc1ccccc1)NC(=O)OC(C)(C)C)C(=O)N[C@@H](Cc1ccccc1)C(N)=O | – | · | · | · | · | · | · | · | · | ·
CCCCCCNC(=O)N[C@H](Cc1ccc(O)cc1)C(=O)NCCC[C@H]1CN2C(=NC[C@H]2CCC)N1CC1CCC1 | 15.8µM | 5.01µM | – | · | · | – | – | – | – | –
Cc1nnc(NC(=O)CN2CCN(Cc3ccccc3Cl)CC2)s1 | 4.47µM | – | – | – | – | –[10.4 µM] | – | – | – | –
CCOC(=O)Cc1ccc(-c2ccccc2)cc1 | · | · | · | – | · | · | · | · | · | ·
O=c1[nH]c2ccc(Br)cc2c(-c2ccccc2)c1N1CCOCC1 | – | – | – | – | – | · | · | · | · | ·
COc1ccc(N2C(=O)CC(N3CCN(c4ccccc4)CC3)C2=O)cc1 (configuration not stated) | – | – | – | – | – | · | · | · | · | ·
COc1ccc(Cn2cc(CN3CC(N4CCN(C)CC4)CS3(=O)=O)nn2)cc1 (configuration not stated) | · | · | · | – | – | · | · | · | · | ·
O=c1cnnc(N/N=C/C2CC=CCC2)[nH]1 (configuration not stated) | 20µM | – | – | – | – | ? | – | – | – | –
COC(=O)CCC(=O)OC1(C)C(=O)C2=CN(Cc3ccc(OC)cc3)C(c3ccc(OC)cc3)=CC2=C(Br)C1=O (configuration not stated) | ? | · | –[11.5 µM] | – | – | · | · | · | · | ·
COc1ccc(/C=C/C(=O)NC(=S)N2C[C@H]3C[C@H](C2)c2cccc(=O)n2C3)cc1OC | 7.9µM | – | – | – | – | ? | – | – | – | –
NS(=O)(=O)c1ccc(NC(=S)NC2CCCCC2)cc1 | 9.98µM | · | – | ? | – | – | ? | 39.8µM | ? | 39.8µM
Cc1ccc(CN2CCC(N3CC(C)OC(C)C3)CC2)cc1 (configuration not stated) | 16µM | – | – | – | – | ? | – | – | – | –
CCCCc1nc(Cl)c(CO)n1Cc1ccc(-c2ccccc2-c2nn[nH]n2)cc1 | 12.6µM! | – | – | – | –[18.4 µM] | ? | – | – | – | –
O=C1CCCCCN1C(=O)c1ccccc1 | · | · | · | – | – | · | · | · | · | ·
CCNC(=O)C1CC(=O)N(c2ccc(OCC)cc2)C1 (configuration not stated) | – | – | – | – | – | · | · | · | · | ·
COc1cccc(C(=O)N(Cc2ccc(C)o2)C2CCS(=O)(=O)C2)c1 (configuration not stated) | · | – | · | – | · | · | · | · | · | ·
COc1cc(NC(=O)CSc2nc3ccccc3cc2Cc2ccccc2)cc(OC)c1 | – | – | – | – | – | · | · | · | · | ·
Cc1ccc(C2/C(=C(/O)c3ccc(Br)cc3)C(=O)C(=O)N2Cc2ccco2)o1 (configuration not stated) | 19.9µM | 7.94µM | – | – | – | ? | – | – | – | –
CC(=O)Nc1cc(-c2ccc(F)cc2)cn2c(-c3ccc(F)c(Cl)c3)cnc12 | · | · | · | – | –[18.4 µM] | · | · | · | · | ·
O=C(N/N=C/c1ccco1)c1cc2ccccc2o1 | – | – | – | – | – | · | · | · | · | ·
SMILES | Giardia FBPA inh-1 | Sm TGR block | LmPK inhibitor | Tb PYK inh | RE007 growth inh | Giardia growth | Mammalian tox | Giardia FBPA inh-2 | Rabbit FBPA inh | GAPDH coupling
COc1ccccc1N1CCN(CC(=O)c2ccc(F)cc2)CC1 | 15.8µM | 22.4µM | – | – | – | – | – | – | – | –
COc1ccc(CN2CCN(Cc3ccccc3OC)CC2)cc1 | 14.1µM | – | – | – | – | – | – | – | – | –
CCOC(=O)C1=C[C@@H](CC)N(S(=O)(=O)c2ccc([N+](=O)[O-])cc2)[C@H]1c1ccccc1 | · | · | · | – | – | · | · | · | · | ·
Cc1cccc(N2C(=O)CC(Sc3ncn[nH]3)C2=O)c1 (configuration not stated) | 19.9µM | 7.08µM | – | – | ? | – | – | – | – | –
CN(C)CCn1c(NCc2ccc3c(c2)OCO3)nc2ccccc21 | 28.2µM | – | – | – | – | ? | – | – | – | –
CCOc1ccc(NC(=O)CC(NCc2ccccn2)C(=O)O)cc1 (configuration not stated) | 5µM | – | – | – | – | – | – | – | – | –
O=C1/C(=C\c2ccco2)CCC/C1=C\c1ccco1 | 16µM | 1.4µM | – | – | – | – | ? | – | – | –
CCOc1ccc(NC(=O)NCc2ccccn2)cc1 | – | – | – | – | – | · | · | · | · | ·
Cc1ccc(N2C(N)=C(C#N)C(c3cccnc3)C3=C2CCCC3=O)cc1 (configuration not stated) | – | – | – | – | – | · | · | · | · | ·
CCCCN1CCc2[nH]c(=S)[nH]c(=O)c2C1 | 15.8µM | – | – | – | – | ? | – | – | – | –
CCOC(=O)c1c(C)c(C(=O)Nc2ccc3c(c2)OCO3)c(C)n1C | – | – | – | – | – | · | · | · | · | ·
Cc1ccc(-c2cc(NC(=O)CCl)n(-c3ccccc3)n2)cc1 | – | ? | – | ? | ? | · | · | · | · | ·
Cc1nc(SCC(=O)c2ccc(F)cc2)n[nH]1 | 28µM | – | – | ? | – | –[10.4 µM] | – | – | – | –
CC(/C=N/n1c(-c2cc(C)[nH]n2)n[nH]c1=S)=C\c1ccco1 | 2.5µM | 13µM | – | ? | – | – | – | ? | – | –
S=c1[nH]c2cc(Cl)c3cccnc3c2o1 | 3.55µM | – | – | ? | – | – | – | ? | ? | ?
CC(C)NC(=O)c1ccc(-n2c(=S)[nH]c3ccccc3c2=O)cc1 | – | – | – | · | · | · | · | · | · | ·
